LmPK inh: qHTS Assay for Inhibitors of Leishmania Mexicana Pyruvate Kinase (LmPK); Potency, µM (series often up to 57.5 µM), for inactives: at the highest dose activity change, negative = inhibition, most hits filed as inhibitors; actives 0.37% (n = 290,000); purified LmPK, Kinase-Glo ATP luminescence, 1 h; further: potency means the concentration at half of the fitted maximal effect; on the % scale 0 is the no-effect control and ±100 the full control effect
Target sequence (Q27686 whole entry, looked up): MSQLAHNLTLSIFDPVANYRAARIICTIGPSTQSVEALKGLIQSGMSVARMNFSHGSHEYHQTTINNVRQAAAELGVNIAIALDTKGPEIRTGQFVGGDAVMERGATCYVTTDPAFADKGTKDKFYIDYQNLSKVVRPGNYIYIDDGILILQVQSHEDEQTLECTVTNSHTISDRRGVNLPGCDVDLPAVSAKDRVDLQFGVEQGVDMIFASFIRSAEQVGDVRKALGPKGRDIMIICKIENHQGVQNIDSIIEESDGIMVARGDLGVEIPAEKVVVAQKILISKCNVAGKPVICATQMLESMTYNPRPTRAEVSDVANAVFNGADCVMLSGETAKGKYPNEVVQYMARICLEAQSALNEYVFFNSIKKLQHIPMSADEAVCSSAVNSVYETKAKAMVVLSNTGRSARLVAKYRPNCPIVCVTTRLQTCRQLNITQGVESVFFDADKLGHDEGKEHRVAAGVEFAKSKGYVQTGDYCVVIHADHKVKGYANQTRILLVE
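ATP generated from ADP (0.1 mM) and PEP (0.5 mM) by 0.1 nM LmPK over 1 h at room temperature (pH 7.2 imidazole buffer) was detected by coupled luciferase luminescence. Values were normalized to uninhibited and no-enzyme wells.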
NS1 inh: qHTS Assay for Inhibitors of Influenza NS1 Protein Function; Potency, µM (titrated, usually from 46.1 µM), inactives show at the top dose activity, positive = more growth; actives 0.4% (n = 270,000); AID 2326, 2010; calls by dose curve; further: potency means the concentration at half of the fitted maximal effect; actives are rising curves; nearly all actives have a fitted effect of over 50% in size
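In this qHTS, NS1 from influenza A is expressed in budding yeast, where it slows growth. Cells are switched from glucose to 2% galactose medium (pH 6.0, -URA), treated with compound, and growth recovery is read at OD600.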
RE007 growth inh: qHTS Assay for Inhibitors of the HIV-1 protein Vpr; S. pombe RE007 Vpr strain, BacTiter-Glo ATP luminescence, 24 h; Potency, µM (titrated, usually from 92.2 µM), for the others: at the highest dose activity change, negative = less growth, most hits filed as inhibitors; actives 0.21% (n = 360,000); active means well fitted falling curve with a large enough effect; inconclusive means small, poorly fitted or top-dose-only effect; inactive means no such curve, though single readings can be large or run the other way; further: potency means the concentration at half of the fitted maximal effect; on the % scale 0 is the no-effect control and ±100 the full control effect; nearly all actives have a fitted effect of over 50% in size
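Fission yeast RE007 carrying one integrated HIV-1 vpr copy, seeded at OD 0.01 in PMG+AL medium with 23 nL pinned compound. Grown 24 h at 30 degrees; viability read by BacTiter-Glo luminescence after 5 min.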
Tb PYK inh: qHTS of Trypanosoma Brucei Inhibitors; pyruvate kinase (Trypanosoma brucei), Q57TT1; TbPYK enzyme, Kinase-Glo Plus ATP luminescence, 45 min; Potency, µM (doses to about 76.8 µM), without a hit: at the top dose activity, negative = inhibition, hits mostly inhibitors; actives 0.12% (n = 410,000); AID 624173, 2012; further: potency means the concentration at half of the fitted maximal effect; on the % scale 0 is the no-effect control and ±100 the full control effect; nearly all actives have a fitted effect of over 50% in size
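In this concentration-response screen, enzyme-free wells defined baseline while DMSO plates tracked drift. Each reaction combined TbPYK, substrate, compound and 130 uM ADP for 45 min at room temperature. Kinase-Glo Plus luminescence gave the signal.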
Flu NS1 inh: Assay for Inhibitors of Influenza NS1 Protein Function: Hit Validation; influenza NS1 function cell assay, 15-point titration; activity change, negative = inhibition, % at 32.9 µM; shares compounds with NS1 inh; 1,400 tested, under 10 active; calls by dose curve; further: 0% is about no effect
Flu PR8 replic: Assay for Inhibitors of Influenza NS1 Protein Function: Influenza virus replication assay in MDCK cells infected with virus A/PR/8/34. shares compounds with NS1 inh. MDCK infected influenza A/PR/8/34, virus titer TCID50; stronger effect = lower value. virus titer (log TCID50), log10 TCID50 at 5 µM. actives 30% (n = 95). AID 504647, 2011; call rule not given here
Starred values were filed as active, the others as inactive; ? = inconclusive; . = no result given; [ ] = dose if it differs, or a comment. Most compounds without a hit are left out; they make up all but 0.77% or so of the library. Unless noted, the call rests on the fitted dose curve; in most records, active means well fitted curve in the direction sought with a large enough effect; inconclusive means small, poorly fitted or top-dose-only effect, or another doubt; inactive means no such curve, though single readings can be large; an effect the other way counts as inactive or inconclusive.

SMILES | LmPK inh | NS1 inh | RE007 growth inh | Tb PYK inh | Flu NS1 inh | others
c1ccc(CCNC2=NCCCS2)cc1 | -2% | ? | -13% | -5% | -9
Cc1ccc(CSc2nnc(-c3ccccc3N)c(=O)[nH]2)cc1 | 3% | 11µM* | ? | 3% | -35
C#CCOc1ccc(/C=C2/C(=O)N(c3cccc(C(=O)O)c3)N=C2C)cc1OC | 6% | 11µM* | 3% | -18% | ?
CN(C)CCN=Cc1c(O)n(-c2cccc3ccccc23)c(=O)[nH]c1=O | 0% | ? | -13% | -4% | 7
COc1ccccc1-n1c(SCC(=O)NCc2ccc3c(c2)OCO3)nc2cc([N+](=O)[O-])ccc21 | -2% | 13µM* | -18% | 0% | 1
N/C(=N\OC(=O)c1ccc(Cl)c(Cl)c1)c1cccnc1 | -8% | -69% | -4% | 6% | .
CN(C)C(=O)Oc1ccc2oc(=O)cc(-c3cc4ccccc4o3)c2c1 | 7% | ? | -14% | 8% | -4
Cc1oc(C)c2c(=O)ccc3c(c12)OC(N)=C(C#N)C3c1ccc(F)cc1 (stereo not drawn) | 8% | 8.9µM* | 8% | -15% | 7
Cc1cc(C)c(-c2cc(NC(=O)COC(=O)c3ccc(CO)cc3)n(-c3ccccc3)n2)cc1C | 6% | 11µM* | 16% | 10% | -14
O=C(C1COc2ccccc2O1)N1CCN(c2nc3c(F)cccc3s2)CC1 (stereo not drawn) | . | . | . | 10% | .
COn1c(SCc2cccnc2)nc2ccccc2c1=O | -4% | -15% | -4% | 3% | .
NC(=O)NC(=O)COC(=O)c1ccc(Cl)c(S(=O)(=O)N(Cc2ccccc2)c2ccc(Cl)cc2)c1 | 1% | 11µM* | 14% | -3% | -20
Cc1cc2cc(CNC(=O)c3ccc(S(=O)(=O)N4CCOCC4)cc3)ccc2n1C | -3% | 11µM* | 4% | 2% | 0
N#Cc1nc(COc2ccc(Cl)cc2Cl)oc1N1CCN(c2ccccc2)CC1 | 5% | 11µM* | 5% | 2% | 16
Cc1ccc(NC(=O)CC(=O)c2ccc([N+](=O)[O-])cc2)cc1S(=O)(=O)Nc1cccc(Cl)c1 | 3% | 14µM* | -7% | 3% | 7 | Flu PR8 replic=7.5*
CCc1ccccc1NC(=O)c1ccc2c(c1)N(Cc1cc(C)ccc1C)C(=O)c1ccccc1S2(=O)=O | . | . | . | -5% | .
COc1cc(NC(=O)N[C@@H](Cc2ccccc2)C(=O)O)cc(OC)c1 | 7% | ? | 7% | 14% | 18
Cc1ccc(N2C(=O)CC(=O)NC2=O)cc1Cl | 10% | 10µM* | -20% | -8% | 20
Cc1ccc(/C=C/C(=O)Oc2ccc(C#N)cc2)o1 | 4% | ? | . | . | -28 | Flu PR8 replic=7.5*
Cc1ccc(CC(=O)Nc2ccc(S(=O)(=O)N3CCOCC3)cc2)cc1 | 6% | ? | 8% | 0% | -27
CC(=O)c1ccc(NC(=O)COC(=O)c2c3c(nc4ccccc24)/C(=C\c2cccs2)CCC3)cc1 | 5% | ? | -9% | -3% | -5
O=C(COc1ccccc1Cl)Nc1nc(-c2ccc(F)cc2)ns1 | . | . | . | 2% | .
CC(C)NC(=O)c1ccccc1S(=O)(=O)c1ccccc1C#N | -4% | 1% | -8% | -4% | .
CCc1ccc(N2CC(C(=O)OC)CC2=O)cc1 (stereo not drawn) | 0% | 2% | -2% | 5% | .
CCOc1cc(/C=C2\SC(=Nc3ccccc3)N(c3ccccc3)C2=O)ccc1OCC(=O)O | 0% | ? | -5% | -9% | -35
SMILES | LmPK inh | NS1 inh | RE007 growth inh | Tb PYK inh | Flu NS1 inh | others
FC(F)(F)C(F)(F)C(F)(F)C(F)(F)C(F)(F)C(F)(F)F | . | . | . | 1% | .
COC(=O)c1sccc1S(=O)(=O)N(CC(=O)NCc1ccc(C)cc1)c1ccc(C)c(C)c1 | . | . | . | 0% | .
C=CCN1c2ccccc2[C@]23C[C@@H](C(=O)OC)N(S(=O)(=O)c4ccc(C)cc4)C2=NC(C(=O)OC)=C(C(=O)OC)[C@H]13 | -3%[11.5 µM] | . | . | . | .
O=C(Cn1cc(/C=N/NC(=O)c2cccc3ccccc23)c2ccccc21)Nc1ccc(F)cc1 | 2% | 10µM* | -8% | 4% | 8
CC(SC(=S)N1CCOCC1)C(=O)O (stereo not drawn) | 0% | 7% | -10% | -2% | .
COc1ccc(C=C(c2nc3ccccc3s2)c2nc3ccccc3s2)cc1O | 3% | 16µM* | 0% | -6% | -12
Cc1ccccc1Nc1nc(N)nc(CSCC(=O)Nc2cccc(Br)c2)n1 | 9% | ? | -7% | -14% | -11
CCOC(=O)N1CCN(S(=O)(=O)N2CCCC(C(=O)NCc3ccc(OC)cc3)C2)CC1 (stereo not drawn) | 1% | ? | 6% | -1% | -20
CCOC(=O)c1ccc(C(=O)OCC)c(NC(=S)Nc2ccc([N+](=O)[O-])cc2OC)c1 | 1% | 5µM* | -7% | -4% | ?
CCCc1nnc(NC(=O)Cc2coc3ccc(C(C)C)cc23)s1 | . | . | . | -2% | .
COc1ccc(CNC(=O)c2ccc(CN3CCOCC3)cc2)cc1 | -6% | 8% | 13% | 0% | .
COc1ccc2c(c1)CCC1C2CC[C@@]2(C)C1CC[C@@H]2NCCCCCCN1C(=O)C=CC1=O (stereo partly drawn) | . | -9% | . | . | .
Cc1ccc(C)c2[nH]c(=O)c(C(c3nnnn3Cc3ccccc3)N3CCc4ccccc4C3)cc12 (stereo not drawn) | -1% | 10µM* | 5% | 4% | 12
NC(=S)N/N=C1\CC(c2ccc3c(c2)OCCCO3)Oc2ccc(F)cc21 (stereo not drawn) | 2% | 2µM* | 4% | -13% | 1
Cn1c(=O)c2c(nc(N3CCOCC3)n2Cc2cccc(Br)c2)n(C)c1=O | . | . | . | 2% | .
COc1ccc(/C=C2/C(=O)N(c3ccccc3)N=C2C)cc1 | . | . | -27% | 1% | .
CCCCCC(C)NC(=S)NC(=O)c1cc(S(=O)(=O)N2CCOCC2)ccc1C (stereo not drawn) | 0% | 20µM* | 0% | -11% | -37
CC1Cc2ccccc2N1C(=O)CSc1nnc2c(n1)[nH]c1ccccc12 (stereo not drawn) | 1% | 0% | 3% | 0% | .
COc1cccc(CNC(=O)c2ccc(-c3nc(CSc4ccccc4)c(C)o3)cc2)c1 | . | . | . | -13% | .
COc1ccc(-c2csc(NC(=O)c3ccc(S(=O)(=O)N4CCc5ccccc5C4)cc3)n2)c(OC)c1 | 4% | 13µM* | 10% | 0% | -16
Cc1cc(C2=CC(C)(c3cc(C)oc3C)Nc3nc(C(F)(F)F)nn32)c(C)o1 (stereo not drawn) | 3% | 18µM* | . | . | 7
